The results in this text go back to PubChem BioAssay (Tox21).

“And” between values parts separate entries of the source, which are not always exact repeats. Equal values may be shown once. Values without a mark were called inactive. Results filed as inconclusive are left out. The source made the active and inactive calls. Unless noted, calls follow the shape of the dose curve; as a rule, active = well fitted curve in the direction sought with a large enough effect in the repeat runs; inconclusive = weak or mixed curves; inactive = no such curve, though single readings can be large; an effect the other way counts as inactive or inconclusive.

Assay [1] in a line: qHTS assay to identify small molecule antagonists of the estrogen related receptor (ERR) signaling pathway from Tox21 library - cell viability counter screen (AID 1224834). Also: nearly all actives have a fitted effect of over 30% in size. Summed up: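 CellTiter-Fluor fluorescence measured; ERR cells; 17.5 h compound incubation at 37 C; 30 min reagent step.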
Assay [2] deals with Luciferin 4-monooxygenase (Photinus pyralis) (UniProt P08659). Briefly: qHTS assay to identify small molecule inhibitors of firefly luciferase (AID 1224835). Also: nearly all actives have a fitted effect of over 25% in size. Also: potency is read from the fitted curve at half-maximal effect. Summed up: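 Inhibition of purified Photinus luciferase is measured by luminescence. Substrate levels (D-luciferin, ATP) sit at their KM values. Each compound is tested in a concentration series.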
Assay [3] can be described thus: qHTS assay to identify small molecule agonists of the constitutive androstane receptor (CAR) signaling pathway - cell viability counter screen (AID 1224836). Also: nearly all actives have a fitted effect of over 45% in size. The procedure, abridged: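 Double-stable HepG2 hepatoma cells (hCAR plus CYP2B6-2.2kb) are treated for 23 h at 37 C with test compounds in 15-point concentration series. PK11195 at 0.75 uM final is co-added. Cell viability is quantified by CellTiter-Fluor.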
Background: qHTS replaces the single test concentration by a dilution series.

The target in assay [4] is Nuclear receptor subfamily 1 group I member 3 (Homo sapiens) (UniProt Q14994). In words: qHTS assay to identify small molecule antagonists of the constitutive androstane receptor (CAR) signaling pathway (AID 1224838).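 Also: HepG2 cells stably expressing hCAR with CYP2B6 luciferase reporter stimulated by CITCO; nearly all actives have a fitted effect of over 40% in size.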 The procedure, abridged: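 Reporter luminescence was quantified after 24 h exposure of hCAR/CYP2B6-2.2kb double-stable HepG2 cells to compounds at 15 concentrations in the presence of 50 nM CITCO final.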

For assay [5] the target is unchanged. Briefly: qHTS assay to identify small molecule agonists of the constitutive androstane receptor (CAR) signaling pathway (AID 1224839). Also: nearly all actives have a fitted effect of over 15% in size. Also: potency is read from the fitted curve at half-maximal effect. The procedure, abridged:
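Readout: firefly luciferase luminescence via ONE-Glo. System: HepG2 double-stable for hCAR and CYP2B6-2.2kb. Conditions: 15-point compound titration, PK11195 at 0.75 uM final, 24 h incubation.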

A short description of assay [6]: qHTS assay to identify small molecule antagonists of the estrogen related receptor signaling pathway with the pleiotropic PPARgamma coactivator (PGC) from Tox21 10K library - cell viability counter screen (AID 1224840; active = well fitted cell-killing curve with a large enough effect in the repeat runs, not every such curve was filed as active; also: nearly all actives have a fitted effect of over 40% in size). Summed up: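 Here the PGC/ERR cells serve as a cytotoxicity control: they are exposed to compounds for 17.5 hours at 37 C, and live-cell signal is quantified using CellTiter-Fluor fluorescence.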

The nature of assay [7]: qHTS assay to identify small molecule antagonists of the estrogen related receptor signaling pathway with the pleiotropic PPARgamma coactivator (PGC) from Tox21 10K library (AID 1224841; call rule not given here; also: actives are mostly falling curves and most rising ones were filed inactive; nearly all actives have a fitted effect of over 50% in size). Summed up:
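Each well held 2,000 PGC/ERR cells, pre-incubated six hours (37 C, 5% CO2). Test substances in DMSO were added by pin tool and left for 18 h at 37 C before luciferase detection by One-Glo.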

Assay [8] can be described thus: qHTS assay to identify small molecule agonists of the estrogen related receptor signaling pathway with the pleiotropic PPARgamma coactivator (PGC) from Tox21 10K library (AID 1224842). Also: nearly all actives have a fitted effect of over 15% in size. Summed up: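 Luminescence from One-Glo (30 min, room temperature) measured after PGC/ERR cells had 18 h at 37 C with pinned compound (23 nL in DMSO). Cells had been seeded at 2,000 per well and pre-incubated 6 h.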

The target of assay [9] is Thyrotropin receptor (Homo sapiens) (UniProt P16473). In words: qHTS assay to identify small molecule agonists of the thyroid stimulating hormone receptor (TSHR) signaling pathway (AID 1224843; calls by dose curve; also: nearly all actives have a fitted effect of over 45% in size). The procedure, abridged: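 HEK293 cells stably bearing the thyrotropin receptor were plated at 800 cells/well and challenged with compound (30 min, RT). Accumulated cAMP was quantified via cAMP-d2 competing for cryptate-tagged antibody.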

Assay [10] is described as follows: qHTS assay to identify small molecule agonists of the hypoxia (HIF-1) signaling pathway - cell viability counter screen (AID 1224844; calls by dose curve; also: nearly all actives have a fitted effect of over 50% in size). The procedure, abridged: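 Multiplexed with the HRE beta-lactamase assay, this viability read used CellTiter-Glo luminescence (30 min, RT) on HRE-bla ME-180 cells treated 17 hrs with compounds in 0.5% dialyzed FBS medium.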
Assay [11] in a line: qHTS assay to identify small molecule agonists of H2AX (AID 1224845; active = well fitted activation curve with a large enough effect in the signal ratio in the repeat runs, not every such curve was filed as active; the % refers to the signal ratio). Summed up: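 Phospho-H2AX Ser139 measured by HTRF (ex 320 nm; em 665 and 620 nm) after 24 hr antibody incubation. Compounds, 15 concentrations, 0.76% DMSO, were applied to CHO-K1 cells for 3hr at 37C before lysis.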
A short description of assay [12]: qHTS assay to identify small molecule agonists of the hypoxia (HIF-1) signaling pathway (AID 1224846; active = well fitted activation curve with a large enough effect in the signal ratio in the repeat runs, not every such curve was filed as active; the % refers to the signal ratio). Summed up:
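Hypoxia-pathway activation was scored as increased beta-lactamase from an HRE-controlled reporter in ME-180 cells; plated at 2,000 cells per well with 0.5% dialyzed FBS, they were exposed 17 hrs to compounds and then given CCF4-AM.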

Assay [13] can be described thus: qHTS assay to identify small molecule agonists of H2AX - cell viability counter screen (AID 1224847; calls by dose curve;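 also: wild-type CHO-K1 cells; top concentration of the series differs between compounds; nearly all actives have a fitted effect of over 30% in size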). Summed up:
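For this counter screen, overnight-attached CHO-K1 cells received test compounds (15 concentrations, 0.76% DMSO final); 3 hr later at 37C, CellTiter-Glo reagent was added and luminescence recorded after 30 min at room temperature.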

A short description of assay [14]: qHTS assay to identify small molecule antagonists of the estrogen related receptor (ERR) signaling pathway from Tox21 library (AID 1224848). Also: nearly all actives have a fitted effect of over 50% in size. The procedure, abridged:
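Reading was by luminescence 30 min after ONE-Glo addition. Before that, ERR cells at 2,000 per well had rested 6 h at 37 C/5% CO2 and then received pin-tooled compounds in DMSO for 18 h at 37 C.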

Assay [15] in a line: qHTS assay to identify small molecule agonists of the estrogen related receptor (ERR) signaling pathway from Tox21 library (AID 1224849; calls by dose curve; also: nearly all actives have a fitted effect of over 15% in size). Conditions: ERR reporter cell line, ONE-Glo luciferase, 18 h; at 92.4 µM (top of the series) unless noted. The procedure, abridged: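 Six hours post-seeding at 37 C/5% CO2, ERR cells receive DMSO-solubilised compounds; after 18 h at 37 C, ONE-Glo reagent is applied and luminescence recorded.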

Assay [16] in a line: qHTS RealTime-Glo MT Cell Viability Assay in HepG2 cells - 24 hour (AID 1224867). Also: nearly all actives have a fitted effect of over 50% in size. The procedure, abridged:
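Tox21 10K library screened in qHTS format on HepG2 cells carrying RealTime-Glo reagents. Compounds were added after a 5 h preincubation, and the luminescent signal from continuous culture was measured repeatedly during 40 h treatment.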

Assay [17] in a line: A CellTox Green Cytotoxicity Assay to monitor cytotoxicity in HEK293 cells - 0 hour (AID 1224869). Also: nearly all actives have a fitted effect of over 50% in size. The procedure, abridged:
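Seeding of HEK293 cells together with cytotoxicity dye preceded a 5 h incubation at 37 C/5% CO2. Test compounds in DMSO were then added and fluorescence monitored across 40 h.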

Assay [18] is described as follows: qHTS RealTime-Glo MT Cell Viability Assay in HEK293 cells - 32 hour (AID 1224868). Also: nearly all actives have a fitted effect of over 50% in size. Also: potency is read from the fitted curve at half-maximal effect. Summed up:
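Luminescence generated by NanoLuc from substrate produced by living HEK293 cells served as the viability signal. Each value reflects the reading at its stated time point during continuous 40 h compound exposure at 37 C.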

Assay [19] in a line: qHTS assay to identify small molecule antagonists of the constitutive androstane receptor (CAR) signaling pathway - cell viability counter screen (AID 1224837). Also: nearly all actives have a fitted effect of over 45% in size. The procedure, abridged: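 Using CellTiter-Fluor, viability is scored in HepG2 cells stably carrying hCAR and a 2.2kb CYP2B6 reporter after 23 hr compound exposure across 15 concentrations, with CITCO present at 50 nM.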
% is scaled to controls: 0 for no effect and ±100 for the full control effect.

Chain of Luciferin 4-monooxygenase (Photinus pyralis) (P08659 whole entry, looked up): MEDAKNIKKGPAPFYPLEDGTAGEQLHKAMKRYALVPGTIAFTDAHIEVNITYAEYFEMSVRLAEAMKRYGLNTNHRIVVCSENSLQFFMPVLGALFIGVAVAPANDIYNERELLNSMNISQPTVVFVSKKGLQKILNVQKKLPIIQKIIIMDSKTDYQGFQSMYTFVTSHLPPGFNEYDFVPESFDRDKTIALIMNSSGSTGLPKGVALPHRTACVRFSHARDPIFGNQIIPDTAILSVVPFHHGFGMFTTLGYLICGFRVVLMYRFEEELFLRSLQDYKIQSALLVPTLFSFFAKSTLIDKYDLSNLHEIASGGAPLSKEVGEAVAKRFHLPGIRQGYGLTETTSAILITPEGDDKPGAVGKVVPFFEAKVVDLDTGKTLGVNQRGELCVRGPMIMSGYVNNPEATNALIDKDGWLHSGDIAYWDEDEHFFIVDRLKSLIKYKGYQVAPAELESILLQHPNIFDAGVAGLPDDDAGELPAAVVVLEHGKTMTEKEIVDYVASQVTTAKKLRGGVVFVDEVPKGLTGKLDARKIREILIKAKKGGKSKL
Chain of Nuclear receptor subfamily 1 group I member 3 (Homo sapiens) (Q14994 whole entry, looked up): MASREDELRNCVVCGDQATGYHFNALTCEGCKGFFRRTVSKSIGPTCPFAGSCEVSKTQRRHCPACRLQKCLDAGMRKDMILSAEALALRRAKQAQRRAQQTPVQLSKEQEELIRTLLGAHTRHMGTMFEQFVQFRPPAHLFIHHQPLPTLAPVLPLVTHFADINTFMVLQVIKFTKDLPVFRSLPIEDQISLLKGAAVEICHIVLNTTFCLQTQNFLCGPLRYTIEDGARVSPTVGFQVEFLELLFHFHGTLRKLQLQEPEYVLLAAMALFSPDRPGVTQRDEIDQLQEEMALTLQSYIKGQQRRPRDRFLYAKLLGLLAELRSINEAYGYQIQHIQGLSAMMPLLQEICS
Chain of Thyrotropin receptor (Homo sapiens) (P16473 whole entry, looked up): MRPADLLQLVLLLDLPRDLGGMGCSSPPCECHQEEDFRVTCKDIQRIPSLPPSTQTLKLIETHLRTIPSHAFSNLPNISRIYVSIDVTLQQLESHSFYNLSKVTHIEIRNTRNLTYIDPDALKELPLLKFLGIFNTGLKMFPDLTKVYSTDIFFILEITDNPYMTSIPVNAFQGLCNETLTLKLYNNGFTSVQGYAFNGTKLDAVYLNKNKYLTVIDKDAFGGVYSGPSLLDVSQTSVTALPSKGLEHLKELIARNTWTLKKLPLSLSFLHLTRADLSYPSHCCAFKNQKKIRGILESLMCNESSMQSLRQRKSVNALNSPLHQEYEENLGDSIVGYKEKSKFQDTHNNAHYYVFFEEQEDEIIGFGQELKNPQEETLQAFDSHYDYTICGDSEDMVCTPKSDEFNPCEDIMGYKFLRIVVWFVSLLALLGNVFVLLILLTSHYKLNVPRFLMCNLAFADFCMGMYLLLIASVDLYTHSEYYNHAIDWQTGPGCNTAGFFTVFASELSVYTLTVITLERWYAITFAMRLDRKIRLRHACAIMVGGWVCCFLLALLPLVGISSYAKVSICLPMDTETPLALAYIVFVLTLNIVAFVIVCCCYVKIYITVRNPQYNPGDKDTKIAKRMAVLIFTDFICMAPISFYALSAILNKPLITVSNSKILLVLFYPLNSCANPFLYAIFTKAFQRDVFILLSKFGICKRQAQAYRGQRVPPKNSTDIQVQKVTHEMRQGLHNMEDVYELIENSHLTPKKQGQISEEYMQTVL

Turning to `CCCCCSCCCCC`, the Potency result in [1], in assay [2], in assay [3], in assay [4], in assay [5] and in assay [6] was “inactive” throughout. Also, the Potency entry in assay [7], in [9], in assay [10], in assay [13], in assay [14] and in assay [16] was “inactive” throughout. In assay [17], the Potency entry was “inactive”. The compound was called inactive in assay [8], in assay [11] and in [12]. Moreover, the activity change, positive = activation in assay [15] is 6.38%.

On to `O=c1cc(-c2ccccc2)oc2ccccc12`, for which the Potency entry in [1], in [3], in assay [6], in assay [10], in assay [16] and in assay [17] was “inactive” throughout. The Potency in assay [2] is 7.97 µM (active) and 12.6 µM (active); in [5], 27.3 µM (active) and 21.6 µM (active); in assay [18], 15.5 µM (active) and 6.88 µM (active). The compound was called inactive in [12].

Take `FC(F)OC(Cl)C(F)(F)F` (centres undefined): the Potency entry in [1], in [3], in [19], in assay [4], in [5] and in assay [6] was “inactive” each time. Moreover, the Potency entry in [7], in [10], in assay [13], in assay [14], in assay [16] and in assay [18] was “inactive” throughout. In addition, the Potency entry in assay [17] was “inactive”. Besides, the call in assay [8], in [11] and in assay [12] was inactive. The activity change, positive = activation in [15] is 8.92%.

Turning to `CCCCOCCOCCOCc1cc2c(cc1CCC)OCO2`, the Potency result in assay [1], in [3], in assay [19], in assay [4], in [6] and in assay [10] was “inactive” in each case. Also, the Potency entry in [13], in assay [16] and in [17] was “inactive” each time. Besides, in [5], the Potency was 7.79 µM (active) and 11.9 µM (active). For the same compound, the call in [11] and in assay [12] was inactive.

For the compound `CC(=O)OC/C=C(\C)CC/C=C(\C)CCC=C(C)C`, the Potency entry in assay [1], in [3], in assay [19], in [4], in assay [5] and in assay [6] was “inactive” in each case. Also, the Potency result in [7], in [9], in [10], in assay [13], in assay [16] and in [17] was “inactive” in each case. The compound was called inactive in assay [8], in [11] and in assay [12]. Further, in [15], the activity change, positive = activation was 1.18% and 2.19%.

As for `CC[N+](C)(C)c1cccc(O)c1`, the Potency entry in assay [1], in [3], in assay [19], in [4], in assay [5] and in assay [6] was “inactive” each time. In addition, the Potency entry in [9], in assay [10], in assay [13], in [16], in assay [18] and in assay [17] was “inactive” in each case. The result in assay [11] was inactive.

Consider `N=c1nc(N2CCCCC2)cc(N)n1O`, for which the Potency entry in [1], in [3], in [19], in assay [4], in [5] and in assay [6] was “inactive” each time. For the same compound, the Potency entry in assay [9], in assay [10], in [13], in [16], in [18] and in assay [17] was “inactive” throughout. In addition, in assay [11], the compound was called inactive.

As for `O=C1NC(=O)[C@@]2(CCOc3ccc(F)cc32)N1`, the Potency result in assay [1], in [3], in [19], in [6], in assay [9] and in assay [10] was “inactive” throughout. For the same compound, the Potency result in assay [13], in [16] and in [17] was “inactive” each time. The call in assay [11] and in assay [12] was inactive.
